Paper PMC5540273 (PLoS ONE, 2017)

The compounds below were run on CAMK2A. Conditions: concentration: 1 μM, replicates: in singlicate; n = 1.
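Note: KINOMEscan kinase panel screen.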

Structure (SMILES) | %Inh
O=C(Nc1n[nH]c2nc(-c3ccccc3)c(Br)cc12)C1CC1 [SB-708998] | 0%
COC(=O)c1c(-c2ccccc2)c2cc(Br)ccc2c(=O)n1Cc1ccc(NC(=O)CCC(=O)O)cc1 | 0%
COc1cc2ncn(-c3cc(OCCCc4ccccc4)c(C(N)=O)s3)c2cc1OC [GSK205189] | 0%
Nc1nc(N)c2nc(-c3ccccc3)[nH]c2n1 [SKF-12778] | 0%
COc1ccc(CNC(=O)NC2CCN(c3ccnc(Nc4ccc(F)cc4)n3)C2)cc1 (stereo not drawn) [GSK1379706] | 0%
COc1ccc(Nc2nccc(N3CCC(NS(=O)(=O)c4ccc(NC(C)=O)cc4)C3)n2)cc1 (stereo not drawn) [GSK1379729] | 0%
CCS(=O)c1ccc(-c2coc3ccc(-c4nnc(C)o4)cc23)cc1 (stereo not drawn) | 0%
COc1cc2ncn(-c3cc(OCc4ccncc4)c(C(N)=O)s3)c2cc1OC [GSK336313] | 0%
O=C(Nc1n[nH]c2nc(-c3ccccc3)c(Cl)cc12)C1CC1 [SB-734909] | 0%
Cc1nnc(-c2ccc3ncn(-c4ccc(S(C)=O)cc4)c3c2)o1 (stereo not drawn) | 0%
Nc1n[nH]c2ncc(-c3ccccc3)cc12 [SB-517081] | 0%
COc1cc2ncn(-c3cc(OCc4ccc(S(C)(=O)=O)cc4)c(C(N)=O)s3)c2cc1OC [GW869979] | 3%
Cc1ccc(-c2ccc3c(ccc4sc5c(c43)NC[C@@H](C)N=C5N(C)C)n2)cn1 | 0%
COc1cc(Nc2nccc(N3CCC(NC(=O)C(C)c4ccc(Cl)cc4)C3)n2)cc(OC)c1OC (stereo not drawn) [GSK1379757] | 0%
Cl.NS(=O)(=O)c1cccc(Nc2cc(-c3ccc(F)cc3)n[nH]2)c1 [GW824645] | 0%
CCCNC(=O)Nc1ccc(Oc2ncnc3ccn(C)c23)cc1 | 0%
CCC(=O)c1c(-c2ccccc2)c2cc(Cl)ccc2c(=O)n1Cc1ccc(C(=O)O)cc1 | 0%
O=c1cc(N2CCOCC2)nc2n(Cc3ccc(F)c(Cl)c3)ccn12 [GSK2297099] | 0%

Structure (SMILES) | %Inh
CCC(=O)c1c(-c2ccccc2)c2cc(Cl)ccc2c(=O)n1Cc1cc(S(C)(=O)=O)n(CC(N)=O)n1 | 0%
FC(F)(F)c1ccc(-c2ncn(CCCN3CCOCC3)c2-c2ccncc2)cc1 [SB-217780] | 0%
Cc1nc(N(C)[C@H]2CN(C(=O)CC#N)CC[C@H]2C)c2cc[nH]c2n1 | 0%
Nc1ncnc2c1ncn2-c1cccc2ccccc12 [SKF-97184] | 0%
Cc1nnc(-c2ccc(C)c(-c3ccc(C(=O)O)cc3)c2)o1 [GW608005] | 0%
COc1cccc(C2=C(Nc3cccc(C(=O)O)c3)C(=O)NC2=O)c1 [SB-390770] | 22%
COc1ccc(-c2cc3c(C)nc(N)nc3n([C@H]3CC[C@H](O)CC3)c2=O)cn1 | 0%
Cc1cc(Nc2nc(-c3cccc(C)n3)nc3ccccc23)ccn1 [GW872411] | 0%
COc1cc2nccc(Nc3ccc(OCc4ccc(NC(C)=O)cc4)cc3)c2cc1OC.Cl [GW440135] | 0%
O=C(Nc1n[nH]c2cc(-c3ccccc3F)ccc12)C1CC1 [SB-733371] | 2%
CN(C)c1cc(-c2ccc3c(N)n[nH]c3c2)nc(N)n1 [GSK2219329] | 0%
CCS(=O)(=O)c1ccc(OC)c(Nc2ncc(-c3ccc(F)cc3)o2)c1.Cl [GW591947] | 0%
Nc1nc(-c2ccccc2F)c(-c2ccnc3ccccc23)s1 [GW560459] | 0%
Cc1nn2c(=O)cc(N3CCOCC3)nc2n1Cc1cccc(Cl)c1Cl [GSK2342769] | 0%
Fc1cccc(CSc2nnc(-c3ccc4c(c3)CCO4)o2)c1 | 16%
Cc1cccc(-c2cc(-c3c[nH]nc3-c3ccccn3)ccn2)c1 [GW679395] | 0%
COc1cc2ncn(-c3cc(OCc4ccncc4Br)c(C(N)=O)s3)c2cc1OC [GW854278] | 37%
CC(C)(C)c1ccc(C(=O)Nc2cn3cc(-c4ccccc4)ccc3n2)cc1 | 0%

Each compound was assayed on CAMK2B. Conditions: concentration: 1 μM, replicates: in singlicate; n = 1.

Structure (SMILES) | %Inh
O=C(Nc1n[nH]c2nc(-c3ccccc3)c(Br)cc12)C1CC1 [SB-708998] | 0%
COC(=O)c1c(-c2ccccc2)c2cc(Br)ccc2c(=O)n1Cc1ccc(NC(=O)CCC(=O)O)cc1 | 0%
COc1cc2ncn(-c3cc(OCCCc4ccccc4)c(C(N)=O)s3)c2cc1OC [GSK205189] | 0%
Nc1nc(N)c2nc(-c3ccccc3)[nH]c2n1 [SKF-12778] | 0%
COc1ccc(CNC(=O)NC2CCN(c3ccnc(Nc4ccc(F)cc4)n3)C2)cc1 (stereo not drawn) [GSK1379706] | 0%
COc1ccc(Nc2nccc(N3CCC(NS(=O)(=O)c4ccc(NC(C)=O)cc4)C3)n2)cc1 (stereo not drawn) [GSK1379729] | 0%
CCS(=O)c1ccc(-c2coc3ccc(-c4nnc(C)o4)cc23)cc1 (stereo not drawn) | 3%
COc1cc2ncn(-c3cc(OCc4ccncc4)c(C(N)=O)s3)c2cc1OC [GSK336313] | 0%
O=C(Nc1n[nH]c2nc(-c3ccccc3)c(Cl)cc12)C1CC1 [SB-734909] | 0%
Cc1nnc(-c2ccc3ncn(-c4ccc(S(C)=O)cc4)c3c2)o1 (stereo not drawn) | 0%
Nc1n[nH]c2ncc(-c3ccccc3)cc12 [SB-517081] | 0%
COc1cc2ncn(-c3cc(OCc4ccc(S(C)(=O)=O)cc4)c(C(N)=O)s3)c2cc1OC [GW869979] | 6%
Cc1ccc(-c2ccc3c(ccc4sc5c(c43)NC[C@@H](C)N=C5N(C)C)n2)cn1 | 0%
COc1cc(Nc2nccc(N3CCC(NC(=O)C(C)c4ccc(Cl)cc4)C3)n2)cc(OC)c1OC (stereo not drawn) [GSK1379757] | 0%
Cl.NS(=O)(=O)c1cccc(Nc2cc(-c3ccc(F)cc3)n[nH]2)c1 [GW824645] | 0%
CCCNC(=O)Nc1ccc(Oc2ncnc3ccn(C)c23)cc1 | 1%
CCC(=O)c1c(-c2ccccc2)c2cc(Cl)ccc2c(=O)n1Cc1ccc(C(=O)O)cc1 | 0%
O=c1cc(N2CCOCC2)nc2n(Cc3ccc(F)c(Cl)c3)ccn12 [GSK2297099] | 0%

Structure (SMILES) | %Inh
CCC(=O)c1c(-c2ccccc2)c2cc(Cl)ccc2c(=O)n1Cc1cc(S(C)(=O)=O)n(CC(N)=O)n1 | 0%
FC(F)(F)c1ccc(-c2ncn(CCCN3CCOCC3)c2-c2ccncc2)cc1 [SB-217780] | 0%
Cc1nc(N(C)[C@H]2CN(C(=O)CC#N)CC[C@H]2C)c2cc[nH]c2n1 | 5%
Nc1ncnc2c1ncn2-c1cccc2ccccc12 [SKF-97184] | 0%
Cc1nnc(-c2ccc(C)c(-c3ccc(C(=O)O)cc3)c2)o1 [GW608005] | 0%
COc1cccc(C2=C(Nc3cccc(C(=O)O)c3)C(=O)NC2=O)c1 [SB-390770] | 33%
COc1ccc(-c2cc3c(C)nc(N)nc3n([C@H]3CC[C@H](O)CC3)c2=O)cn1 | 0%
Cc1cc(Nc2nc(-c3cccc(C)n3)nc3ccccc23)ccn1 [GW872411] | 0%
COc1cc2nccc(Nc3ccc(OCc4ccc(NC(C)=O)cc4)cc3)c2cc1OC.Cl [GW440135] | 0%
O=C(Nc1n[nH]c2cc(-c3ccccc3F)ccc12)C1CC1 [SB-733371] | 0%
CN(C)c1cc(-c2ccc3c(N)n[nH]c3c2)nc(N)n1 [GSK2219329] | 0%
CCS(=O)(=O)c1ccc(OC)c(Nc2ncc(-c3ccc(F)cc3)o2)c1.Cl [GW591947] | 0%
Nc1nc(-c2ccccc2F)c(-c2ccnc3ccccc23)s1 [GW560459] | 0%
Cc1nn2c(=O)cc(N3CCOCC3)nc2n1Cc1cccc(Cl)c1Cl [GSK2342769] | 0%
Fc1cccc(CSc2nnc(-c3ccc4c(c3)CCO4)o2)c1 | 24%
Cc1cccc(-c2cc(-c3c[nH]nc3-c3ccccn3)ccn2)c1 [GW679395] | 0%
COc1cc2ncn(-c3cc(OCc4ccncc4Br)c(C(N)=O)s3)c2cc1OC [GW854278] | 46%
CC(C)(C)c1ccc(C(=O)Nc2cn3cc(-c4ccccc4)ccc3n2)cc1 | 0%
